Holding throughout (assay): NCI-60 one-dose screen, 48 h (100 = growth as untreated, 0 = no growth, -100 = all killed)
Holding throughout (settings): 10 µM

Assay [1] concerns DU-145 prostate.
In assay [2] the test system is K-562 leukemia.
Assay [3] concerns MALME-3M melanoma.
Assay [4] relates to MDA-MB-231 breast.
In assay [5] the test system is SF-268 CNS.
The subject of assay [6] is SF-295 CNS.
Assay [7] deals with SF-539 CNS.
The test system of assay [8] is UACC-257 melanoma.
Assay [9] deals with M14 melanoma.

Each structure is given as a SMILES string. About 83,000 compounds went through this panel and 20% of them were active in at least one assay; those are over-represented in the sample as a whole.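 Activity criterion: percent growth below 10, measured after cells in 96-well plates were exposed to a single compound concentration for 48 hours.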 Values without a mark were called inactive. Calls of active or inactive are those of the source.

As to `O=c1[nH]c2ccccc2cc1CSc1ccc(Nc2nccc(-c3ccc4c(c3)OCO4)n2)cc1`, the growth in assay [1] is 77.5%; in [2], 87.6%; in [3] it was 55.2%; in assay [4] it was 78.6%; in [5], 71.6%; in [6], 101%. For the same compound, the growth was 9.95% (active) in assay [7], 105% in assay [8] and 82.4% in [9].
Regarding `Cc1ccn2c(C(=O)c3ccc(Br)cc3)cc(-c3cc(-c4ccc(N(C)C)cc4)c(C#N)c(N)n3)c2c1`, the growth was 56.2% in assay [1]; 68.7% in assay [2]; -1.54% (active) in [3]; 39.5% in assay [4]; 68% in assay [5]; 68.1% in [6]. Moreover, the growth in assay [7] was 24.2%; in assay [8], 79.7%; in assay [9] it was 57.7%.
For `CCCn1c(=O)c2[nH]c(-c3ccc(OCc4nc5ccc(C(F)(F)F)cc5[nH]4)cc3)nc2n(CCC)c1=O`, the growth in [1] is 58.3%; in assay [2], 34.9%; in assay [3] it was 14.2%; in [4], 11.1%; in assay [5], 57.2%; in assay [6] it was 38.8%. Moreover, the figures for the growth in assay [7], in [8] and in [9] were 1.94% (active), 65.5% and 59.5%, respectively.
As to `COC(=O)c1c(C(=O)OC)c2n(c1C)[C@@H]([C@@H](C)[C@H]1CC[C@H]3[C@@H]4CCC5=CC(=O)CC[C@]5(C)[C@H]4CC[C@]13C)SC2`, the growth in assay [1] is 57.8%; in [2], 15.7%; in assay [3], 62.5%; in assay [4], 56.7%; in assay [5] it was 56.4%; in assay [6] it was 24.7%. Also, the growth in assay [7] is 59%; in assay [8] it was 19.5%; in assay [9], 25.2%.
As for `Cc1noc2c(Cc3ccccc3)nn(CC(=O)N/N=C/c3ccc(Br)cc3)c(=O)c12`, the growth in assay [1] was 61.1%; in assay [2] it was 87.2%; in assay [3], 64.9%; in assay [4] it was 20.6%; in assay [5], 75.5%; in assay [6], 50.6%. Further, the growth in assay [7] was 74.4%; in assay [8] it was 101%; in [9] it was 101%.
Consider `COc1ccc(-c2ccc(SCC(=O)Nc3ccc(C#N)cc3)nn2)cc1`, for which the growth in assay [1] is 105%; in assay [2], 90%; in assay [3], 78.6%; in assay [4], 85.4%; in assay [5], 99.1%; in [6] it was 81.3%. Also, the growth is 71% in assay [7], 98.9% in assay [8] and 93% in assay [9].
For `O/N=C(\CSc1nnc(-c2c[nH]c3ccccc23)n1-c1ccccc1)c1ccc(Br)cc1`, the growth in assay [1] is -88.5% (active); in assay [2], -11.1% (active); in assay [3] it was -10.2% (active); in assay [4], -84.2% (active); in [5], -55.6% (active); in assay [6], -15% (active). Also, the growth was -64.9% (active) in assay [7], -8.6% (active) in assay [8] and -67.7% (active) in assay [9].
For the compound `N#C/C(=C\c1ccc(N(c2ccccc2)c2ccccc2)cc1)C(N)=O`, the growth is 84.8% in assay [1]; 35.4% in assay [2]; 110% in [3]; 89.3% in assay [4]; 102% in [5]; 23.5% in assay [6]. Further, the growth in assay [7] was 97%; in [8] it was -55.9% (active); in assay [9], 90.7%.
For `Cc1ccc(C(=O)NNC(=O)CSc2nc3ccccc3c(=O)[nH]2)cc1`, the growth in assay [1] is 105%; in [2], 97.6%; in assay [3] it was 91.7%; in assay [4] it was 91.1%; in assay [5] it was 101%; in assay [6], 96.3%. Also, the growth was 98.7% in assay [7], 105% in assay [8] and 108% in [9].
As to `CCCCSc1nc(Nc2ccc(/C(C)=N/NC(N)=S)cc2)c(C#N)c(-c2ccc(F)cc2)n1`, the growth in assay [1] is 41.5%; in [2], 71.9%; in assay [3] it was 33.9%; in assay [4], 3.28% (active); in assay [5], 90.1%; in assay [6], 28.5%. Besides, the figures for the growth in assay [7], in assay [8] and in [9] were -13.5% (active), 78.6% and 79%, respectively.
For `COc1ccc(CN2[C@@H](C(=O)NCc3ccc(C(=O)NO)cc3)Cc3c([nH]c4ccccc34)[C@@H]2C2CC2)cc1`, the growth was 15.8% in assay [1]; 6.95% (active) in [2]; 12.8% in assay [3]; 5.56% (active) in assay [4]; 20.9% in assay [5]; 3.12% (active) in [6]. In addition, the growth in assay [7] was 15.3%; in [8], 36.3%; in assay [9] it was 16.1%.
Consider `CN1C(=O)N(C)C2SC(N/N=C/c3ccccc3F)=NC21` (stereo not given), for which the growth in assay [1] was 94.7%; in [2] it was 17.2%; in assay [3] it was 59.4%; in [4], 50.2%; in assay [5], 78.7%; in assay [6] it was 62%. Besides, the growth in [7] was 54.3%; in assay [8] it was 82.7%; in [9] it was 36.5%.
Turning to `O=C(CNc1nc(-c2ccccc2)cs1)Nc1ccc([N+](=O)[O-])cc1Cl`, the growth in assay [1] is 54.8%; in assay [2], 12.2%; in assay [3] it was 24%; in assay [4], 10.8%; in assay [5], 29.6%; in assay [6], 34.2%. Moreover, the growth is 2.17% (active) in assay [7], 58.5% in assay [8] and 34.4% in assay [9].
With `N#Cc1ccc(-c2nn(-c3ccc(C(=O)O)cc3)cc2CNc2cccc(Br)c2)cc1`, the growth in [1] is 76.8%; in [2], 46.3%; in assay [3], 95.6%; in [4], 89.4%; in assay [5] it was 51.7%; in assay [6], 42.5%. Besides, the growth was 38.6% in assay [7], 65.7% in assay [8] and 37.2% in [9].
On to `O=c1c2ccccc2nc(COc2ccccc2)n1/N=C/c1ccc(N2CCOCC2)cc1`, for which the growth is 77.5% in assay [1]; 103% in assay [2]; 56.8% in [3]; 26% in assay [4]; 26.4% in [5]; 69.8% in assay [6]. Besides, the growth in assay [7] is 34.1%; in assay [8], 95.7%; in [9] it was 93.9%.

The values above are taken from PubChem BioAssay (NCI).
